{"source": "PubChem BioAssay (NCATS)", "note": "Results filed as inconclusive are left out. Where a call stands in place of a potency, no number is given. The source made the active and inactive calls. Calls come from the whole dose curve.", "data": [{"test": "Primary qHTS for Huh7 cytotoxicity: counterscreen for inhibitors of MERS-S pseudotyped particle cell entry (AID 1479147)", "conditions": "cell viability read-out; series mostly up to 57.1 µM; activity change, negative = cytotoxicity: at the top concentration", "values": [{"molecule": "CCc1ccc(C(=O)C(C)CN2CCCCC2)cc1", "note": "(stereo not drawn)", "outcome": "inactive"}, {"molecule": "CN1CCC(=C2c3ccccc3CCc3cccnc32)CC1", "activity change, negative = cytotoxicity": "-5.23% (inactive)"}, {"molecule": "C/C=C/C(=O)N(CC)c1ccccc1C", "activity change, negative = cytotoxicity": "3.44% (inactive)"}, {"molecule": "O=c1[nH]c(=O)c2[nH]c(=O)[nH]c2[nH]1", "outcome": "inactive [at 11.4 µM]"}, {"molecule": "CCOC(CN1CCN(CC(C)C(=O)c2ccccc2)CC1)c1ccccc1", "note": "(stereo not drawn)", "outcome": "inactive [at 26.4 µM]"}, {"molecule": "CCOCCOC(=O)/C=C/c1ccc(OC)cc1", "outcome": "inactive"}, {"molecule": "CC(Oc1c(Cl)cccc1Cl)C1=NCCN1", "note": "(stereo not drawn)", "outcome": "inactive"}, {"molecule": "COC1=C(OC)C(=O)C(CCCCCCCCCCO)=C(C)C1=O", "outcome": "inactive"}, {"molecule": "CCCCNc1ccc(C(=O)OCCN(C)C)cc1", "activity change, negative = cytotoxicity": "0.244% (inactive)"}, {"molecule": "Cc1ccc(/C(=C\\CN2CCCC2)c2ccccn2)cc1", "outcome": "inactive"}, {"molecule": "CCOC(=O)OC(C)OC1=C(C(=O)Nc2ccccn2)N(C)S(=O)(=O)c2ccccc21", "note": "(stereo not drawn)", "outcome": "inactive"}, {"molecule": "CC[N+](CC)(CC(=O)Nc1c(C)cccc1C)Cc1ccccc1", "Potency": "inactive"}, {"molecule": "Nc1ccn(C2CO[C@H](CO)O2)c(=O)n1", "note": "(stereo partly drawn)", "outcome": "inactive"}, {"molecule": "CC(=O)[C@@]1(O)CC[C@H]2[C@@H]3C[C@H](C)C4=CC(=O)CC[C@]4(C)[C@H]3CC[C@@]21C", "outcome": "inactive"}, {"molecule": "CCn1c(=O)c2c(nc(C=Cc3ccc(OC)c(OC)c3)n2C)n(CC)c1=O", "activity change, negative = cytotoxicity": "-5.24% (inactive)"}, {"molecule": "CCN(CC)C(=O)Nc1ccc(OCC(O)CNC(C)(C)C)c(C(C)=O)c1", "note": "(stereo not drawn)", "outcome": "inactive"}, {"molecule": "C=CCc1ccccc1OCC(O)CNC(C)C", "note": "(stereo not drawn)", "outcome": "inactive"}, {"molecule": "CN(C)CCC(c1ccccc1)c1ccccn1", "note": "(stereo not drawn)", "outcome": "inactive"}, {"molecule": "O=c1oc2c(O)c(O)cc3c(=O)oc4c(O)c(O)cc1c4c23", "activity change, negative = cytotoxicity": "-5.26% [at 26.4 µM] (inactive)"}, {"molecule": "C[C@H](O)C(=O)Nc1c(I)c(C(=O)NC(CO)CO)c(I)c(C(=O)NC(CO)CO)c1I", "outcome": "inactive"}, {"molecule": "C1CCN2C[C@@H]3C[C@@H](CN4CCCC[C@@H]34)[C@H]2C1", "outcome": "inactive"}, {"molecule": "C=C1c2cccc(O)c2C(O)=C2C(=O)[C@]3(O)C(O)=C(C(N)=O)C(=O)[C@@H](N(C)C)[C@@H]3[C@@H](O)[C@H]12", "activity change, negative = cytotoxicity": "2.67% (inactive)"}, {"molecule": "Nc1c(NC/C=C\\COc2cc(CN3CCCCC3)ccn2)c(=O)c1=O", "outcome": "inactive [at 26.4 µM]"}, {"molecule": "Cc1ccc(N(CC2=NCCN2)c2cccc(O)c2)cc1", "activity change, negative = cytotoxicity": "-1.19% (inactive)"}, {"molecule": "CCOC(=O)c1ccc(OC(=O)CCCCCN=C(N)N)cc1", "outcome": "inactive"}, {"molecule": "Cn1cc(C(=O)[C@@H]2CCc3nc[nH]c3C2)c2ccccc21", "outcome": "inactive"}, {"molecule": "c1ccc(CC2=NCCN2)cc1", "outcome": "inactive"}, {"molecule": "C[N+]1(C)CCC(=C(c2ccccc2)c2ccccc2)CC1", "activity change, negative = cytotoxicity": "1.56% (inactive)"}, {"molecule": "O=C(OCC(O)CO)c1ccccc1Nc1ccnc2cc(Cl)ccc12", "note": "(stereo not drawn)", "outcome": "inactive"}, {"molecule": "C[C@@H](C1=C(CCN(C)C)Cc2ccccc21)c1ccccn1", "outcome": "inactive"}, {"molecule": "COc1cc(NS(=O)(=O)c2ccc(N)cc2)ncn1", "outcome": "inactive"}, {"molecule": "CCN[C@@H]1C[C@H](N)[C@@H](OC2OC(CN)=CCC2N)[C@H](O)[C@H]1O[C@H]1OC[C@](C)(O)[C@H](NC)[C@H]1O", "note": "(stereo partly drawn)", "activity change, negative = cytotoxicity": "-16.5% [at 0.573 µM] (inactive)"}, {"molecule": "O=S(=O)(c1cccc2cnccc12)N1CCCNCC1", "activity change, negative = cytotoxicity": "2.68% (inactive)"}, {"molecule": "CCc1oc2ccccc2c1C(=O)c1cc(Br)c(O)c(Br)c1", "outcome": "inactive"}, {"molecule": "O=C1O[C@H]([C@@H](O)CO)C(O)=C1O", "activity change, negative = cytotoxicity": "2.37% (inactive)"}, {"molecule": "CN1CCC(=C2c3ccccc3CC(=O)c3sccc32)CC1", "outcome": "inactive"}, {"molecule": "CCOC(=O)[C@H](CCc1ccccc1)N[C@@H](C)C(=O)N(CC(=O)O)C1Cc2ccccc2C1", "outcome": "inactive"}, {"molecule": "C=CCOc1cc(Cl)ccc1C(=O)NCCN(CC)CC", "activity change, negative = cytotoxicity": "-10.6% (inactive)"}]}]}
